# Mtb betalactam = beta-lactam sensitization of Mtb H37Rv | M. tuberculosis H37Rv growth with meropenem, percent inhibition | inhibition, % at 25 µM | 330,000 tested, 0.27% active; call rule not given here;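 also: growth measured after seven days incubation then overnight dye step; 0% = bacteria only wells and 100% = bacteria with antibiotic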
# PrP UTR inh = inhibition of PrP 5' UTR reporter expression; cell-based PrP 5' UTR mRNA reporter, plate reader; inhibition, % (no concentration beside the values); 340,000 tested, 0.35% active; AID 488862; in the data active = inhibition above about 52%; also: 0 = median of the neutral control wells
# Mtb UGM inh = blocks M. tuberculosis UGM enzyme; P9WIQ1; purified UGM, fluorescence polarization probe displacement; inhibition, % at 10 µM; 320,000 tested, 0.06% active; AID 504406; in the data active = inhibition above about 10%, passing the limit was not always enough
# BH1578 lux ind = inducers of Vibrio cholerae quorum light production without autoinducers; V. cholerae BH1578 lux reporter, luminescence, 6 h; activation, % at 18.7 µM; 350,000 tested, 0.16% active; in the data active = activation mostly above about 9.7%, no sharp cut-off
# Rv3671c protease = inhibitors of M. tuberculosis serine protease Rv3671c; AID 2606; inhibition, % at 5.96 µM; 320,000 tested, 0.048% active; in the data active = inhibition above about 38%;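 also: extracellular domain of Rv3671c used as enzyme; 0% = enzyme with DMSO and 100% = no enzyme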
# Target sequence (P9WHR9 whole entry, looked up, the tested form may be a part): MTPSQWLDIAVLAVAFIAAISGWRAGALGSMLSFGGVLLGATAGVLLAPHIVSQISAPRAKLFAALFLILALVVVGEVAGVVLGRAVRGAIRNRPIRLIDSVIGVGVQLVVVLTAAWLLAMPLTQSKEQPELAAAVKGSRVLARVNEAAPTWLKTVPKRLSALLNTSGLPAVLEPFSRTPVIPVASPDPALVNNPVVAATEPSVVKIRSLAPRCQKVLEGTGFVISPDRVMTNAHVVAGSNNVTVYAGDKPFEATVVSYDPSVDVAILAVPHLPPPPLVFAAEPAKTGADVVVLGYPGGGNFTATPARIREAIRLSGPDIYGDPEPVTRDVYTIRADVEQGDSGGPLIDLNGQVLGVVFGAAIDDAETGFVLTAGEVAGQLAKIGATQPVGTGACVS
# FadD28 FP inh = M. tuberculosis FadD28 bisubstrate binding inhibition; FadD28 bisubstrate probe binding, fluorescence polarization; 360,000 tested, 0.22% active; AID 588549; inhibition, % at 12.5 µM; in the data active = inhibition above about 8.5%, passing the limit was not always enough
# * = called active by the depositor; i = inactive; x = no result shown. Sampled rows, rich in hits. Any-hit rate of the full collection: about 0.76%.
SMILES,Mtb betalactam,PrP UTR inh,Mtb UGM inh,BH1578 lux ind,Rv3671c protease,FadD28 FP inh
C=C(C)CN(CC)c1nc(N)c2c(N)nc3c(c2c1C#N)CC(=O)N3C12CC3CC(CC(C3)C1)C2,6,-2,1,-3,-20,-6
COc1cc2c3nnc(-c4ccc(F)cc4)c-3cn(Cc3ccc(C)cc3)c2cc1OC,-5,5,15*,0,3,-1
O=C(CNC(=O)COc1ccccc1)NCCN1CCOCC1,2,-33,x,i,-4,-1
CC(C)Oc1ccc(CNC(=O)Cn2c(=O)c3cccn3c3cccnc32)cc1,1,-6,2,0,-1,-1
Cn1c(=O)c2cc(S(=O)(=O)NCCC(=O)NCCC3=CCCCC3)ccc2n(C)c1=O,-7,-14,-1,0,5,-1
O=C(CCN1C(=O)/C(=C/c2ccco2)SC1=S)Nc1ccc(O)cc1C(=O)O,9,x,-1,i,x,21*
COc1ccc(NC(=O)CCNS(=O)(=O)c2ccc(Cl)c([N+](=O)[O-])c2)cc1S(N)(=O)=O,-7,-8,2,0,-5,-1
Cc1c(C(=O)O)cccc1-n1c(C)cc(/C=N/Nc2ccc([N+](=O)[O-])cn2)c1C,45,-14,-1,-2,7,34*
Cc1nc(C)n(C(C)CC(=O)O)n1 (stereo not drawn),-4,-5,-4,i,2,-2
O=C1C(=Cc2ccc(Br)o2)C(=O)c2ccccc21,4,-24,1,0,0,41*
COc1cc(NS(=O)(=O)c2ccc(Nc3nc(-c4cccc([N+](=O)[O-])c4)cs3)cc2)nc(OC)n1,0,16,1,-1,-21,17*
Cc1ccc(N=Nc2c(N)[nH]n3c(=O)cc(-c4ccccc4)nc23)cc1,95,-7,0,32*,3,-3
O=C(NCCO)C(O)C(O)C(=O)NCCO (stereo not drawn),0,-24,-1,0,6,-2
O=C(O)c1ccccc1NS(=O)(=O)c1ccc(NN=Cc2ccc(F)cc2)c([N+](=O)[O-])c1,-3,-11,-1,i,1,0
Cc1cnc(C(=O)OCC(=O)Nc2ccc(Cl)cc2)cn1,2,-31,-1,i,0,-2
COC(=O)NC(Nc1sc2c(c1C(N)=O)CCCC2)(C(=O)OC)C(F)(F)F (stereo not drawn),-1,-37,-1,17*,0,-2
O=C(Nc1ccc([N+](=O)[O-])cc1)Nc1ccc(OC(F)F)c(Cl)c1,100,-13,-2,0,-500,13*
COc1ccc(C(=S)N2CCN(c3ccccc3C)CC2)cc1OC,x,7,x,i,x,0
Cc1[nH]c2ccccc2c1C(C#N)(C#N)C1C(=O)c2ccccc2C1=O,24,-8,-3,i,-70,18*
COc1ccc(-c2csc(Nc3ccc(S(N)(=O)=O)cc3)n2)cc1,13,-20,-4,x,4,-3
Cc1ccc(NCc2ccccc2O)cc1,17,-29,-4,1,3,-1
N#Cc1c(-c2ccccc2)c(-c2ccccc2)nn(CC(=O)NNC(=O)Nc2ccc(Cl)c(Cl)c2)c1=O,100,-20,4,i,-256,17*
COc1ccc(/C=C/C(=O)NCC(=O)N=Nc2c(O)[nH]c3ccc([N+](=O)[O-])cc23)cc1,2,10,0,0,6,-2
Cc1ccccc1-c1cc2nc(NCCN3CCCC3)n(C)c(=O)c2s1,x,x,x,0,x,-14
CCn1c(SCC(=O)NC(C)C)nnc1-c1cccs1,1,-25,1,17*,4,1
SMILES,Mtb betalactam,PrP UTR inh,Mtb UGM inh,BH1578 lux ind,Rv3671c protease,FadD28 FP inh
CCN(CC)c1ccc(/C=c2\sc3nnc(-c4ccccc4Cl)n3c2=O)cc1,4,10,0,i,-15,19*
O=C(O)c1cc(N2N=C(C(F)(F)F)/C(=C/C=C/c3ccco3)C2=O)ccc1Cl,x,-26,x,-1,x,77*
Cc1nnc(SCc2nc3sc4c(c3c(=O)[nH]2)CCCC4)n(N)c1=O,-1,x,x,x,-7,x
COc1cc(-n2c(C)nc3cc(C(=O)O)ccc32)cc(OC)c1OC,-6,-26,0,i,-1,-4
COc1ccc(CCNC(=O)C2CCC(=O)N(CC3CCCCC3)C2)cc1 (stereo not drawn),x,-2,x,0,x,-1
O=C(c1cn2ccccc2n1)N1CCCC(Nc2ccc(F)c(F)c2)C1 (stereo not drawn),-2,7,0,x,-6,-2
CCOC(=O)CSC1=C(C#N)C(c2ccccc2Cl)C(C(=O)OC)C(=O)N1 (stereo not drawn),7,2,2,1,-10,0
CCCS(=O)(=O)N1CCCC(C(=O)NCc2cccnc2)C1 (stereo not drawn),-6,-10,-1,x,-3,-4
C[C@@H]1CN([C@H](C)CO)C(=O)CCCn2cc(nn2)CO[C@H]1CN(C)C(=O)Nc1ccccc1,x,x,x,0,x,-2
Cn1c(N)c(C(=O)CSc2nnc(N)s2)c(=O)n(C)c1=O,2,-4,2,-3,-11,-1

# Compound activity (PubChem BioAssay)
